Assay results published in PubChem BioAssay.
Results with a measured potency or affinity are listed apart. Records with an inconclusive call do not appear. Active and inactive are the calls of the source. Unless noted, no rule for the calls is given here.

How the values were obtained:
[1] = RMG-1 ovarian cancer cell viability loss – cherry-pick, dose response (AID 687029;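 active = signal drop whose fitted half-maximal concentration is at most twice the top valid dose, in every test run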;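 also: cells exposed to compound for 96 hours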)
[2] = IOSE-T80 viability loss, PAX8-independent line – cell-based, cherry-pick, selectivity assay for PAX8 inhibitor project, dose response (AID 687032;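 active = fitted half-maximal concentration for viability loss no higher than twice the top valid dose, in every repeat run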;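 also: cells exposed to compound for 96 h before reading; 0% = neutral control wells and -100% = 2 µM mitoxantrone kill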)
[3] = CMV-driven luciferase expression suppression in HEK293 – cell-based, luminescence, dry powder, counter-screen for Pax8 inhibitor project, dose response (AID 743020;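 active = signal-lowering compounds whose fitted half-maximal concentration is at or below twice the top tested dose in every run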;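 also: HEK293 cells stably expressing the CMV luciferase reporter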)
[4] = general cell-killing toxicity readout – plate reader, dry powder samples, cytotoxicity control for PAX8 inhibitor project, dose response (AID 743021)
[5] = toxicity toward immortalized ovarian surface epithelium – cell-based, plate reader, dry powder samples, cytotoxicity control for PAX8 inhibitor project, dose response (AID 743045);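 also: 0% = neutral control median and -100% = positive control median; more negative values mean more cell killing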
[6] = OVCAR-3 cell viability loss – plate reader, dry powder samples, PAX8 inhibitor project, dose response (AID 743044); details: max activity: at 35 µM, hits give low values unless noted
[7] = A2780 cell killing – plate reader, dry powder samples, cytotoxicity control, dose response (AID 743046);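 also: 0% = neutral control wells and -100% = cytotoxic reference compound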
[8] = OVCAR8 cell viability loss – plate reader, dry powder samples, PAX8 project, dose response (AID 743197)

Measured: max activity

C[C@@H]1CCCCO[C@H](CN(C)Cc2ccc(Cl)c(Cl)c2)[C@@H](C)CN([C@@H](C)CO)C(=O)c2cc(NC(=O)Nc3ccc(F)cc3)ccc2O1
inactive: [1] | [2] | [3] | [4] | [5]

C[C@@H]1CN([C@@H](C)CO)C(=O)Cc2cc(NC(=O)C3CCCCC3)ccc2O[C@H]1CN(C)Cc1ccc(Cl)c(Cl)c1
inactive: [1] | [2] | [3] | [4] | [6] -14.6% [at 8 µM, hits give low values] | [5] | [7] | [8]

C[C@@H]1CN([C@H](C)CO)C(=O)c2cc(NS(=O)(=O)c3ccc(Cl)cc3)ccc2O[C@@H](C)CCCCO[C@H]1CN(C)S(=O)(=O)c1ccc(F)cc1
inactive: [1] | [2] | [3] | [4] | [6] 26.2% [at 1 µM, hits give low values] | [5]

Cc1ccccc1-c1ccc([C@@H]2[C@@H](CO)N3CCCCN(C(=O)NC4CCCC4)C[C@H]23)cc1
inactive: [1] | [2] | [3] | [4] | [6] -4.19% [at 16 µM, hits give low values] | [5] | [7] | [8]

COc1ccc(NC(=O)N2CCCCN3[C@H](CO)[C@H](c4ccc(C#Cc5ccccc5)cc4)[C@H]3C2)cc1
inactive: [1] | [2] | [3] | [4] | [6] -17.7% | [5] | [7] | [8]

C[C@@H]1CCCCO[C@@H](CN(C)Cc2ccc(C(F)(F)F)cc2)[C@H](C)CN([C@H](C)CO)C(=O)c2cc(NC(=O)c3ccccc3)ccc2O1
inactive: [1] | [2] | [3] | [4] | [6] -25.3% | [5] | [8]

N#C[C@@H]1[C@@H](c2ccc(-c3ccccc3F)cc2)[C@@H](CO)N1C(=O)C1CCC1
inactive: [1] | [2] | [3] | [4] | [6] -15.9% | [5] | [7] | [8]

C[C@@H]1CN([C@@H](C)CO)C(=O)c2cc(NC(=O)Cc3ccccc3)ccc2O[C@@H](C)CCCCO[C@H]1CN(C)Cc1ccc(C(F)(F)F)cc1
inactive: [1] | [2] | [3] | [4] | [6] -16.1% | [5] | [7]

C[C@@H]1CCCCO[C@@H](CN(C)Cc2ccc(C(F)(F)F)cc2)[C@H](C)CN([C@@H](C)CO)C(=O)c2cc(NS(=O)(=O)c3ccc(F)cc3)ccc2O1
inactive: [1] | [2] | [3] | [4] | [6] -6.08% | [5] | [7]

C[C@H]1CCCCO[C@H](CN(C)C(=O)NC2CCCCC2)[C@@H](C)CN([C@@H](C)CO)C(=O)c2cc(NC(=O)Nc3ccc(C(F)(F)F)cc3)ccc2O1
inactive: [1] | [2] | [3] | [4] | [6] -30.4% | [5] | [7]

C[C@@H]1CN([C@H](C)CO)C(=O)c2cc(NC(=O)Nc3ccc4c(c3)OCO4)ccc2O[C@@H](C)CCCCO[C@H]1CN(C)Cc1ccc(C(F)(F)F)cc1
inactive: [1] | [2] | [3] | [4] | [5]

C[C@@H]1CN([C@@H](C)CO)C(=O)Cc2cc(NS(=O)(=O)c3ccc(Cl)cc3)ccc2O[C@H]1CN(C)Cc1ccc(Cl)c(Cl)c1
inactive: [1] | [2] | [3] | [4] | [6] 11% [at 16 µM, hits give low values] | [5] | [7] | [8]

COc1ccc(CN(C)C[C@H]2OCCCC[C@H](C)Oc3ccc(NC(=O)Nc4ccc(C(F)(F)F)cc4)cc3C(=O)N([C@@H](C)CO)C[C@@H]2C)cc1
inactive: [1] | [2] | [3] | [4] | [6] -11.3% | [5] | [7]

C[C@@H]1CN([C@@H](C)CO)C(=O)c2cc(NC(=O)Nc3ccc(C(F)(F)F)cc3)ccc2O[C@@H](C)CCCCO[C@@H]1CN(C)Cc1ccncc1
inactive: [1] | [2] | [3] | [4] | [6] 59.3% [at 2.1 µM, hits give low values] | [5] | [7] | [8]

C[C@@H]1CN([C@H](C)CO)C(=O)c2cc(NC(=O)Nc3ccc(F)cc3)ccc2O[C@@H](C)CCCCO[C@H]1CN(C)C(=O)C1CCCCC1
inactive: [1] | [2] | [3] | [4] | [6] 11.9% [at 16 µM, hits give low values] | [5] | [8]

C[C@@H]1CN([C@H](C)CO)C(=O)c2cc(NS(=O)(=O)c3ccccc3)ccc2O[C@@H](C)CCCCO[C@@H]1CN(C)Cc1ccc(Cl)c(Cl)c1
inactive: [1] | [2] | [3] | [4] | [6] -20% [at 9 µM, hits give low values] | [5] | [7]

C[C@H]1CN([C@@H](C)CO)C(=O)c2c(c3ccccc3n2C)-c2ccccc2CO[C@@H]1CN(C)Cc1cccc(C(F)(F)F)c1
inactive: [1] | [2] | [3] | [4] | [6] 14.4% [at 0.26 µM, hits give low values] | [5] | [7]

O=C(C[C@H]1CC[C@@H]2[C@H](COC[C@H](O)CN2S(=O)(=O)c2cccc(F)c2)O1)Nc1ccc(-c2ccccc2)cc1
inactive: [1] | [2] | [3] | [4] | [6] 27.1% [at 0.5 µM, hits give low values] | [5] | [7]

C[C@@H]1CCCCO[C@@H](CN(C)Cc2ccc(Cl)c(Cl)c2)[C@H](C)CN([C@H](C)CO)C(=O)c2cc(NS(=O)(=O)c3ccc(Cl)cc3)ccc2O1
inactive: [1] | [2] | [3] | [4] | [6] -24.1% | [5] | [7]

O=C(C[C@@H]1CC[C@@H]2[C@H](COC[C@H](O)CN2S(=O)(=O)c2ccccc2Cl)O1)N1CCC(Cc2ccccc2)CC1
inactive: [1] | [2] | [3] | [4] | [6] -15.3% | [7]

C[C@H](CO)N1C[C@H](C)[C@@H](CN(C)Cc2ccc(Oc3ccccc3)cc2)Oc2ccc(NS(=O)(=O)c3ccc(F)cc3)cc2CC1=O
inactive: [1] | [2] | [3] | [4] | [6] -23.5% [at 4.2 µM, hits give low values] | [5] | [7]

O=C(C[C@H]1CC[C@H]2[C@@H](COC[C@@H](O)CN2Cc2ccc3c(c2)OCO3)O1)Nc1ccc(-c2ccccc2)cc1
inactive: [1] | [2] | [3] | [4] | [6] 60.4% [at 2.1 µM, hits give low values] | [5] | [7] | [8]

C[C@H](CO)N1C[C@H](C)[C@H](CN(C)Cc2ccc(Cl)c(Cl)c2)OCCCC[C@H](C)Oc2ccc(NC(=O)Nc3ccc(C(F)(F)F)cc3)cc2C1=O
inactive: [1] | [2] | [3] | [4] | [6] 27.7% [at 2.1 µM, hits give low values] | [5] | [7]

CN(C[C@H]1N[C@@H](CO)[C@@H]1c1ccc(-c2cccc(F)c2)cc1)S(C)(=O)=O
inactive: [1] | [2] | [3] | [4] | [6] 23.7% [at 8 µM, hits give low values] | [5] | [7]

C[C@@H]1CCCCO[C@@H](CN(C)C(=O)Nc2ccc(F)cc2)[C@H](C)CN([C@H](C)CO)C(=O)c2cc(NS(=O)(=O)c3ccc(Cl)cc3)ccc2O1
inactive: [1] | [2] | [3] | [4] | [6] 17.7% | [5] | [7]

C[C@@H]1CCCCO[C@@H](CN(C)Cc2ccc(C(F)(F)F)cc2)[C@H](C)CN([C@H](C)CO)C(=O)c2cc(NS(=O)(=O)c3ccccc3)ccc2O1
inactive: [1] | [2] | [3] | [4] | [6] -29.5% | [5] | [7]

N#C[C@@H]1[C@@H](c2ccc(-c3cccc(F)c3)cc2)[C@H](CO)N1C(=O)NC1CCCC1
inactive: [1] | [2] | [3] | [4] | [6] 15.7% [at 0.26 µM, hits give low values] | [7] | [8]

Cc1ccc(S(=O)(=O)N2CC[C@@H]3[C@H](CO)N(C)c4ccc(-c5ccc(C#N)cc5)cc4[C@@H]32)cc1
inactive: [1] | [2] | [3] | [4] | [6] 67.4% [at 2.1 µM, hits give low values] | [5] | [7]

C[C@@H]1CN([C@@H](C)CO)C(=O)c2cc(NC(=O)Cc3ccccc3)ccc2O[C@@H](C)CCCCO[C@@H]1CN(C)Cc1ccc(C(F)(F)F)cc1
inactive: [1] | [2] | [3] | [4] | [6] -8.58% | [5] | [7]

Cc1ccc(S(=O)(=O)Nc2ccc3c(c2)C(=O)N([C@H](C)CO)C[C@@H](C)[C@H](CN(C)S(=O)(=O)c2ccc(C)cc2)OCCCC[C@H](C)O3)cc1
inactive: [1] | [2] | [3] | [4] | [6] 32.9% [at 0.26 µM, hits give low values] | [5] | [8]

C[C@@H]1CCCCO[C@H](CN(C)S(=O)(=O)c2cccs2)[C@@H](C)CN([C@@H](C)CO)C(=O)c2cc(NC(=O)Nc3ccc(C(F)(F)F)cc3)ccc2O1
inactive: [1] | [2] | [3] | [4] | [6] -21.9% | [5] | [7] | [8]

C[C@H](O)C#Cc1cnc2c(c1)C(=O)N([C@H](C)CO)C[C@@H](C)[C@@H](CN(C)Cc1ccc(-c3ccccc3)cc1)O2
inactive: [1] | [2] | [3] | [4] | [6] 29.8% [at 2.1 µM, hits give low values] | [5] | [7] | [8]

C[C@H](CO)N1C[C@H](C)[C@@H](CN(C)Cc2ccc(Cl)c(Cl)c2)Oc2ccc(NC(=O)Nc3ccc(C(F)(F)F)cc3)cc2CC1=O
inactive: [1] | [2] | [3] | [4] | [6] 17.7% [at 0.5 µM, hits give low values] | [5] | [7] | [8]

C[C@@H]1CCCCO[C@@H](CN(C)Cc2ccccc2)[C@H](C)CN([C@@H](C)CO)C(=O)c2cc(NC(=O)Nc3ccc(C(F)(F)F)cc3)ccc2O1
inactive: [1] | [2] | [3] | [4] | [5]

Cc1cccc(S(=O)(=O)N2CC[C@@H]3[C@H](CO)N(C)c4ccc(C#Cc5ccc(F)cc5)cc4[C@@H]32)c1
inactive: [1] | [2] | [3] | [4] | [6] -16.3% [at 30 µM, hits give low values] | [5] | [7]
